Out of some 24,000 compounds screened, about 180 (0.75%) were called active. Rule as the data show it: active = inhibition above about 30%; inconclusive = no clear call, values can overlap the other calls; inactive = below that. The full list was thinned out, with actives kept by preference.
What follows are compounds tested against fMet-Leu-Phe receptor (Homo sapiens) (UniProt P21462) (assay: small molecules displacing FPR fluorescent ligand – cell-based, FPRL1 counter-screen, flow cytometry, primary screen (AID 440;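 also: 0% = buffer wells and 100% = receptor blocker peptide wells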)). Conditions: FPR-expressing cells, fluorescent ligand binding, active compounds read high, concentration not given here.
Chain of fMet-Leu-Phe receptor (Homo sapiens) (P21462 whole entry, looked up): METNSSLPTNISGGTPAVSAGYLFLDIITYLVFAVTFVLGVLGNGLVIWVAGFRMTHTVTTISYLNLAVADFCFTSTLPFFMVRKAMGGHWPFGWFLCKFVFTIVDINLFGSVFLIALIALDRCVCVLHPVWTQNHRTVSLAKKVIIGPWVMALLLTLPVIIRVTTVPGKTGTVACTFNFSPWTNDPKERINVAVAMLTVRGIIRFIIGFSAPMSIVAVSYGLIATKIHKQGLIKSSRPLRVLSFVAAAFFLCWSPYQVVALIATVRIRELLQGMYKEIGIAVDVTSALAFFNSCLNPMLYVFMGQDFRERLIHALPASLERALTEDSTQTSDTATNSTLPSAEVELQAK
In the case of `O=C(CN1CCN(S(=O)(=O)c2ccc(F)cc2)CC1)Nc1ccccc1F`, the inhibition is reported as 5.7% (inactive). With `Cc1cc(Nc2cccc(F)c2)n2ncnc2n1` the inhibition was -3.6% (inactive). `CC(C)COC(=O)C1C2C=CC3(CN(C(C)c4ccc(Br)cc4)C(=O)C13)O2` (stereo not given) was tested, and the inhibition was -6.6% (inactive). With `CCN(CC)CCNC(=O)Cn1cnc2sc(C)c(S(=O)(=O)N3CCOCC3)c2c1=O` the inhibition was -9.4% (inactive). With `Cn1c(=O)n(C)c2cc(CNc3ccc(N4CCOCC4)c(C(=O)O)c3)ccc21` the inhibition was 0.5% (inactive). For `COc1cccc(Oc2ccc(N)cc2)c1`, the inhibition was -7.2% (inactive). For `CCOC(=O)CSc1nc2c(c(=O)n(C)c(=O)n2C)n1Cc1ccccc1F`, the inhibition was 4.7% (inactive). In the case of `Cc1cc(Cl)c(S(=O)(=O)Nc2ccc3c(c2)OCCO3)cc1OCC(N)=O`, the inhibition is reported as -7.6% (inactive). With `O=C(O)Cc1ccc(-c2ccccc2)cc1` the inhibition was 3.8% (inactive). In the case of `Cc1ccc(C)c(N(CC(=O)NCc2ccco2)C(=O)CCC(=O)Nc2ccccn2)c1`, the inhibition is reported as 19% (inactive). With `O=C1CC(c2ccccc2)CC(O)=C1C=NCCN1CCOCC1` (stereo not given) the inhibition was 9.7% (inactive). `Cc1ccc2cccc(O)c2[n+]1[O-]` was tested, and the inhibition was 0.7% (inactive). In the case of `Cc1cccn2c(=O)c3cc(C(=O)NCc4ccccn4)n(C)c3nc12`, the inhibition is reported as -5.1% (inactive). With `Cn1c(=O)cc(OCCCC(=O)N2CCN(c3ccccn3)CC2)c2ccccc21` the inhibition was -0.8% (inactive). With `Cc1cc(=O)n(C)c(=O)n1CCCNc1ccccc1` the inhibition was -1.3% (inactive). For `O=C(NCCCN1CCN(C2CCCCC2)CC1)Nc1ccccc1C(F)(F)F`, the inhibition was 1.3% (inactive). With `O=C(O)[C@@H]1CCCN1c1ncnc2sc3c(c12)CCC3` the inhibition was 8.1% (inactive). With `Cc1cc(C)cc(N(CC(=O)NCC2CCCO2)S(=O)(=O)c2c(C)noc2C)c1` (stereo not given) the inhibition was 3.2% (inactive). In the case of `COc1ccc(OC)c(NC(=O)CCN2CCC(C)CC2)c1`, the inhibition is reported as -5.8% (inactive). For `CCOC(=O)c1cc2cc(-c3c(C(=O)OCC)oc4cc(O)cc(O)c4c3=O)ccc2o1`, the inhibition was -2.3% (inactive). In the case of `c1ccc(Cc2nn3c(Cn4cnc5ccccc54)nnc3s2)cc1`, the inhibition is reported as 4.2% (inactive). `Cc1cc(N2C(=O)C(=O)/C(=C(/O)c3ccccc3)C2c2cccc(Br)c2)no1` (stereo not given) was tested, and the inhibition was -1.3% (inactive). For `CCOC(=O)c1cc(NC(=O)SCC(=O)O)c(C)nc1C`, the inhibition was 3.8% (inactive). `O=C1c2ccccc2C(O)N1Cc1ccccc1` (stereo not given) was tested, and the inhibition was -3.5% (inactive). For `COc1cccc(-n2cc(C(=O)O)c3ccccc3c2=O)c1`, the inhibition was -2.1% (inactive). For `COC(=O)Nc1ccc(S(=O)(=O)N(C)CC(F)(F)C(F)F)cc1`, the inhibition was 1% (inactive). In the case of `O=C(CSc1nnc(Cn2cnc3ccccc32)o1)c1ccccc1`, the inhibition is reported as 1.9% (inactive). In the case of `CC1=C(C(=O)OCc2ccccc2)C(c2ccco2)n2ncnc2N1` (stereo not given), the inhibition is reported as -4.9% (inactive). For `Cc1cc(C)c(C#N)c(SCS(=O)c2ccc(C(C)(C)C)cc2)n1` (stereo not given), the inhibition was -4.1% (inactive). For `Cc1ccc(C)c(S(=O)(=O)n2cnc3ccccc32)c1`, the inhibition was -0.2% (inactive).

From PubChem BioAssay AID440 (NMMLSC, 2006)
